Screening results as filed in PubChem.
MBNL1-CUG inh: inhibitors of human MBNL1 binding to CUG repeat RNA. TR-FRET MBNL1-His/biotin-(CUG)12 binding, 665/545 ratio. Q9NR56. AID 2675. Potency, µM (series often up to 57.5 µM), hits mostly inhibitors. hit rate 0.036% among 280,000; active = well fitted inhibition curve with a large enough effect in the signal ratio, with a control signal flat, not every such curve was filed as active; inconclusive = small, poorly fitted or top-dose-only effect, or effect the other way, or a change in a side signal; inactive = no such curve, though single readings can be large or run the other way; the % refers to the signal ratio
Target sequence (Q9NR56 whole entry, looked up): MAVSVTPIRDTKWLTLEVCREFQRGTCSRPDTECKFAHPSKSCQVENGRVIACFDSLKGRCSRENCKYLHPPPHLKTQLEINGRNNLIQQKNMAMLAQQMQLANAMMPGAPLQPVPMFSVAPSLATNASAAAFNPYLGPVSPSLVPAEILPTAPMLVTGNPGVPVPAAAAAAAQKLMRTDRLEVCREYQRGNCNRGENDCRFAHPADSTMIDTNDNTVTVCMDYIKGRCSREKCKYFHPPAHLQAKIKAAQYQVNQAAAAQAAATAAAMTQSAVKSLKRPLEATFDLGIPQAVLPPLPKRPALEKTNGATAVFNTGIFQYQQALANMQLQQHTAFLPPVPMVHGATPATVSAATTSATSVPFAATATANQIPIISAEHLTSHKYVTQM
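Compound titration spanned 92 nM–58 uM against the MBNL1-His/biotin-(CUG)12 complex. After 60 min at room temperature with 5 nM streptavidin-XL665 and 0.055 ng/ul terbium anti-His, ratiometric 665/545 nm emission (Ex 340 nm) normalized to controls.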
Integrin act MD: activators of alpha7 integrin expression for muscular dystrophy | AID 624291 | alpha7betagal myoblasts, beta-gal FDG fluorescence, 48 h | Potency, µM (highest dose often 38.3 µM), hits mostly activators | hit rate 0.064% among 350,000; also: nearly all actives have a fitted effect of over 60% in size
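alpha7betagal+/- myoblasts (passage 13, 250/well) treated 48 h at 37C with compounds at 1:260 dilution of DMSO stock. Lysed, then beta-galactosidase activity read as FDG fluorescence (ex 480/em 540) after 30 min, with pre-read for autofluorescence.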
TCR activator: T cell receptor activation; primary human leukocytes, anti-CD3, IL-2 HTRF, 48 h; Potency, µM (titrated, usually from 9.22 µM), hits mostly activators; AID 504894; 330,000 tested, under 10 active
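IL-2 release read by HTRF sandwich (Eu cryptate donor, d2 acceptor, 665 nm emission) after 48 hr exposure of primary human leukocytes to compound together with anti-CD3 beads in the absence of co-stimulatory signals.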
CBFb RUNX1 block: CBF-beta/RUNX1 interaction disruption; Potency, µM (highest dose often 59.8 µM), most hits filed as inhibitors; 230,000 tested, under 10 active; Q01196+Q13951; AID 1477; AlphaScreen CBFb-His/RUNX1-biotin binding, biochemical
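Inhibition was taken as any reduction in AlphaScreen signal from the CBF-beta–RUNX1 pair (His and biotin tags, 30 nM each), measured after compound (15 min) and bead (90 min) incubations at room temperature.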
Hits are given with their value. Hits are enriched below; roughly 0.086% of the tested compounds scored in any of these assays. Unless noted, calls follow the shape of the dose curve; as a rule, active = well fitted curve in the direction sought with a large enough effect; inconclusive = small, poorly fitted or top-dose-only effect, or another doubt; inactive = no such curve, though single readings can be large; an effect the other way counts as inactive or inconclusive.

For COc1ccc(NC(=O)c2cccc(N3C(=O)c4ccc(C(=O)Nc5ccc(OC)c(O)c5)cc4C3=O)c2)cc1O the results were MBNL1-CUG inh inactive, Integrin act MD 4.5µM and TCR activator inactive.
Screening O=C(NCCc1ccccc1)C1CCC(=O)N1C1CCCC1 (stereo unspecified) returned MBNL1-CUG inh inactive, Integrin act MD 10µM and TCR activator inactive.
`COc1ccc(CCNC(=O)Cn2nnc(C(=O)Nc3ccc(Br)cc3)c2N)cc1OC` gave MBNL1-CUG inh inactive, Integrin act MD 11µM and TCR activator inactive.
Screening O=c1[nH]c(C2CCCN(S(=O)(=O)c3ccccc3)C2)nc2c1nnn2Cc1cccc(Cl)c1 (stereo unspecified) returned MBNL1-CUG inh inactive, Integrin act MD 4µM and TCR activator inactive.
`C=CCn1c(COc2ccccc2)nnc1SCc1ccc(C#N)cc1` gave MBNL1-CUG inh inactive, Integrin act MD inactive, TCR activator inactive and CBFb RUNX1 block inactive.
`O=C(NCCC1=CCCCC1)c1ccc(Br)o1` gave MBNL1-CUG inh inactive, Integrin act MD inactive, TCR activator inactive and CBFb RUNX1 block inactive.
Screening COc1ccc(N(C(=O)c2snc(C(N)=O)c2N)C(C(=O)NC2CCCC2)c2ccc(OC)c(OC)c2)cc1 (stereo unspecified) returned MBNL1-CUG inh inactive, Integrin act MD inactive and TCR activator inactive.
For COc1ccccc1-c1coc2c(CN3C(C)CCCC3C)c(O)ccc2c1=O (stereo unspecified) the results were MBNL1-CUG inh inactive and Integrin act MD 2.2µM.
COC(=O)c1c[nH]n2c(=O)c(C(C)C)c(C)nc12 was read as MBNL1-CUG inh inactive, Integrin act MD inactive, TCR activator inactive and CBFb RUNX1 block inactive.
`COc1ccc(CCNC(=O)Cn2cnc3c2c(=O)n(C)c(=O)n3C)cc1OC` gave MBNL1-CUG inh inactive, Integrin act MD inactive, TCR activator inactive and CBFb RUNX1 block inactive.
Screening CCc1nnc(NC(=O)c2ccc(S(=O)(=O)NCC(C)C)cc2)s1 returned MBNL1-CUG inh inactive, Integrin act MD 13µM, TCR activator inactive and CBFb RUNX1 block inactive.
For COc1cccc(NC(=O)c2ccc3c(c2)CCCC3)c1 the results were MBNL1-CUG inh inactive, Integrin act MD 5.6µM and TCR activator inactive.
Screening Cc1cccc(NC(=S)Nc2cccc3ccccc23)c1 returned MBNL1-CUG inh inconclusive, Integrin act MD inactive and TCR activator inactive.
CC(C)CCNC(=O)c1ccc2c(SCC(=O)O)c3c(nc2c1)CCC3 was read as MBNL1-CUG inh inconclusive, Integrin act MD inactive, TCR activator inactive and CBFb RUNX1 block inactive.
`COc1ccccc1CC(=O)Nc1cc(C)ccn1` gave MBNL1-CUG inh inactive, Integrin act MD inactive and TCR activator inactive.
For CCOC(=O)C1CCCN(C(=O)CNS(=O)(=O)c2ccc(Br)s2)C1 (stereo unspecified) the results were MBNL1-CUG inh inactive, Integrin act MD 2µM, TCR activator inactive and CBFb RUNX1 block inactive.
O=C(N/N=C/c1cn[nH]c1-c1ccc(F)cc1)c1ccncc1 was read as Integrin act MD 14µM, TCR activator inactive and CBFb RUNX1 block inactive.
CC(Nc1nc(=S)nc(Nc2ccc(F)cc2)[nH]1)c1ccccc1 (stereo unspecified) was read as MBNL1-CUG inh inactive, Integrin act MD inactive and TCR activator inactive.
Screening CCOc1ccc2oc(C(=O)OCC(=O)NC(=O)NC)c(C)c2c1 returned Integrin act MD 7.1µM, TCR activator inactive and CBFb RUNX1 block inactive.
For CC1(C(=O)OCC(=O)Nc2cccc(S(=O)(=O)NC3=NCCCCC3)c2)CC1(Cl)Cl (stereo unspecified) the results were MBNL1-CUG inh inactive, Integrin act MD inactive, TCR activator inactive and CBFb RUNX1 block inactive.
CCCCNC(=O)CSc1nnc(Cc2ccc(Cl)c(Cl)c2)c(=O)[nH]1 was read as MBNL1-CUG inh inactive, Integrin act MD 1.4µM and TCR activator inactive.
COCCN1C=C(C(=O)OC)C(c2ccccc2Cl)C(C(=O)OC)=C1 was read as MBNL1-CUG inh inactive, Integrin act MD 8.9µM and CBFb RUNX1 block inactive.
`CC(NC(=O)c1cn(C)c2ccc(S(=O)(=O)N3CCCC3)cc2c1=O)c1ccccc1` (stereo unspecified) gave MBNL1-CUG inh inactive, Integrin act MD 2.8µM and TCR activator inactive.
Screening COC(=O)c1cn(C(=O)c2ccc(C)cc2C)c2ccccc12 returned MBNL1-CUG inh inactive, Integrin act MD inactive and CBFb RUNX1 block inconclusive.
Screening C=CCn1c(COc2ccc(Cl)cc2)nnc1SCc1ccc(C#N)cc1 returned MBNL1-CUG inh inactive, Integrin act MD 11µM and CBFb RUNX1 block inactive.
N#C/C(=C\c1ccc(Sc2nc3ccccc3[nH]2)o1)c1ccccc1 was read as MBNL1-CUG inh inactive, Integrin act MD inactive, TCR activator inactive and CBFb RUNX1 block inactive.
`CCOC(=O)c1sc(=S)n(-c2ccc(OC)cc2)c1N` gave MBNL1-CUG inh inconclusive, Integrin act MD inactive, TCR activator inactive and CBFb RUNX1 block inactive.
Screening COc1ccc2c(c1)c(C(C)=O)c(C)n2-c1ccc(C(C)=O)cc1 returned MBNL1-CUG inh inactive, Integrin act MD inactive and TCR activator inactive.
For C=CCCC(=O)NC1CC(C)(C)Cc2c1cnn2-c1cccc(F)c1 (stereo unspecified) the results were MBNL1-CUG inh inactive, Integrin act MD inactive and TCR activator inactive.
`Cc1cccc(NC2=NC(=S)N(CC#N)C23CCCCC3)c1` gave MBNL1-CUG inh inactive, Integrin act MD inactive, TCR activator inactive and CBFb RUNX1 block inactive.
`COc1ccc(-n2c(C)c(C(C)=O)c3cc(OC(C)=O)ccc32)cc1` gave MBNL1-CUG inh inactive and Integrin act MD 10µM.
For O=C(O)c1cc(N=Cc2c(O)c3ccccc3oc2=O)ccc1O the results were MBNL1-CUG inh inactive, Integrin act MD 7.1µM and TCR activator inactive.
Screening COc1ccccc1-c1coc2c(CN3CCCCC3C)c(O)ccc2c1=O (stereo unspecified) returned MBNL1-CUG inh inactive, Integrin act MD inactive and TCR activator inactive.
Screening CC1(C)Cc2c(cnn2-c2cccc(F)c2)C(NC(=O)CCc2cnccn2)C1 (stereo unspecified) returned MBNL1-CUG inh inactive, Integrin act MD 3.2µM and TCR activator inactive.
For COc1ccc(S(=O)(=O)N(NC2=NS(=O)(=O)c3ccccc32)C(=O)C(C)C)cc1 the results were MBNL1-CUG inh inactive, Integrin act MD 2.5µM, TCR activator inactive and CBFb RUNX1 block inactive.
`CCN(CC)S(=O)(=O)c1ccc(C(=O)NNC2=NS(=O)(=O)c3ccccc32)cc1` gave MBNL1-CUG inh inactive, Integrin act MD inactive and TCR activator inactive.
For COc1cc(CNCc2ccc(C(=O)O)cc2)ccc1OCc1ccc(F)cc1 the results were MBNL1-CUG inh inactive, Integrin act MD 4.5µM and TCR activator inactive.
Screening CCCCC(C(=O)NC1CCCC1)N(C(=O)c1snc(C(N)=O)c1N)c1ccc(C)cc1 (stereo unspecified) returned MBNL1-CUG inh inactive, Integrin act MD 10µM and TCR activator inactive.
O=C(Nc1ccc(Cl)cc1N1CCOCC1)C1CCCCC1 was read as MBNL1-CUG inh inactive, Integrin act MD 7.1µM and TCR activator inactive.
For CN(C)C1(CN=Cc2cc(Cl)cc([N+](=O)[O-])c2O)CCCCC1 the results were MBNL1-CUG inh inconclusive, Integrin act MD 8.9µM and TCR activator inactive.
